The results in this text go back to PubChem BioAssay (NCI).

The nature of test [1]: NCI Yeast Anticancer Drug Screen. Data for the rad50 strain (AID 155).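 Note: 0% = growth of vehicle-only cultures of the same strain.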 The following applies: S. cerevisiae rad50 strain growth inhibition; at 50.0 µM; stronger effect = higher value. The method in brief:
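Growth of the mutant yeast was measured after compound exposure and referenced to vehicle-treated cultures.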

Test [2] can be described thus: NCI Yeast Anticancer Drug Screen. Data for the mec2-1 strain (AID 157). As to conditions: S. cerevisiae mec2-1 strain, at 50.0 µM, stronger effect = higher value. In short, it runs like this: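 Readout is yeast growth inhibition, normalised to vehicle-treated controls, in the mec2-1 strain exposed to compound.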
Test [3] can be described thus: NCI Yeast Anticancer Drug Screen. Data for the sgs1 mgt1 strain (AID 161).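 Note: 0% = growth of cultures given vehicle only.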 The following applies: S. cerevisiae sgs1 mgt1 strain, at 50.0 µM, stronger effect = higher value. In short, it runs like this: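 Growth of a repair-deficient yeast mutant was monitored after compound treatment and expressed as inhibition relative to vehicle-treated cultures.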
Test [4] in a line: NCI Yeast Anticancer Drug Screen. Data for the cln2 rad14 strain (AID 165).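 Note: 0% = growth equal to vehicle treated cultures.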 As to conditions: S. cerevisiae cln2 rad14 strain, at 50.0 µM, stronger effect = higher value. In short, it runs like this:
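Relative to vehicle controls, growth inhibition of compound-treated cln2 rad14 yeast was recorded.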

The nature of test [5]: NCI Yeast Anticancer Drug Screen. Data for the bub3 strain (AID 167). As to conditions: S. cerevisiae bub3 mutant strain, at 50.0 µM, stronger effect = higher value. The method in brief:
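Whole-cell yeast assay. The mutant strain was incubated with compounds, and growth inhibition was determined by comparison with vehicle-treated cells.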

Test [6] is described as follows: NCI Yeast Anticancer Drug Screen. Data for the mlh1 rad18 strain (AID 175). The following applies: S. cerevisiae mlh1 rad18 strain growth inhibition; at 50.0 µM; stronger effect = higher value. In short, it runs like this: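 Test agents were incubated with a yeast strain of defined genotype (DNA damage repair defect). Inhibition of growth was derived by comparison with vehicle-exposed cultures.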

Compounds without any hit were thinned out: in the full panel of roughly 79,000, 15% have a hit. Unmarked numbers belong to inactive results. Activity calls are given as the source filed them. Cut-off read from the data, not from the text of the source: active = growth inhibition above about 70%; inactive = the rest.

With `Cc1ccc(N2C(=O)/C(=C/c3ccc(N(CCC#N)CCC#N)cc3)CC2(O)c2ccccc2)cc1` (stereo not given), the growth inhibition in test [1] is -12.1%; in test [2], -12.6%; in test [3], -38.3%; in test [4], -23.8%; in test [5], -13.1%; in test [6], -5.55%.

Regarding `CCOC(=O)N1N=C(c2ccccc2)OC2(N3CCOCC3)CCC(C(C)(C)C)CC12` (stereo not given), the growth inhibition was 12.8% in test [1]; 5.1% in test [2]; 4.6% in test [3]; 5% in test [4]; -3% in test [5]; -2.4% in test [6].

In the case of `O=S(=O)(Nc1nc2ccccc2nc1Nc1cccc2ccccc12)c1ccccc1`, the growth inhibition is -1.3% in test [1]; -5.05% in test [2]; 3.8% in test [3]; -13.5% in test [4]; -10.9% in test [5]; -26.4% in test [6].

For the compound `CCC(C)(CCC(C)C)c1ccncc1` (stereo not given), the growth inhibition was -3.45% in test [1]; 9.3% in test [2]; -0.05% in test [3]; -8.45% in test [4]; -0.75% in test [5]; 3.05% in test [6].

`O=C(O)C(Br)C(O)c1ccccc1` (stereo not given): the growth inhibition in test [1] was -5.15%; in test [2], -2.85%; in test [3], 0.85%; in test [4], 2.15%; in test [5], 4.25%; in test [6], -8.2%.

Turning to `O=c1[nH]c(O)c(/C=N/C(=S)NCc2ccccc2)c(=O)[nH]1`, the growth inhibition in test [1] is -41%; in test [2], -37.9%; in test [3], -26.1%; in test [4], 5.9%; in test [5], -0.55%; in test [6] it was -12.3%.

Take `Cc1ccc(O)c(C2C=CCC2)c1` (stereo not given): the growth inhibition in test [1] was 8.6%; in test [2] it was -7.25%; in test [3] it was 22.8%; in test [4] it was 7.5%; in test [5], -1.35%; in test [6], 4.2%.

For the compound `Nc1cccc(Oc2ccc([N+](=O)[O-])cc2)c1`, the growth inhibition in test [1] is 16.9%; in test [2] it was 25%; in test [3] it was 28.3%; in test [4], 17.2%; in test [5] it was 32.5%; in test [6], 24.7%.

In the case of `Nc1ccc(N(S(=O)(=O)c2ccccc2)S(=O)(=O)c2ccccc2)c(Cl)c1`, the growth inhibition was 77.3% (active) in test [1]; 45.8% in test [2]; 82% (active) in test [3]; 39.5% in test [4]; 69% in test [5]; 78.7% (active) in test [6].

Regarding `CN(CC(=O)NC(=O)c1ccccc1)Cc1ccccc1`, the growth inhibition in test [1] was -1.7%; in test [2], -9.25%; in test [3], 3.95%; in test [4] it was -37%; in test [5] it was 3.55%; in test [6] it was -7.8%.

On to `CC[O-].CC[O-].O=Nc1ccc2cc([O-])ccc2c1.O=Nc1ccc2cc([O-])ccc2c1.[Ti+4]`, for which the growth inhibition in test [1] was 34.9%; in test [2], 44.9%; in test [3] it was 59.5%; in test [4] it was 45%; in test [5] it was 52.6%; in test [6] it was 15.9%.

`N=C(CNC(=O)OCc1ccccc1)N1CCCC1C(=O)O` (stereo not given): the growth inhibition is 13.6% in test [1]; 2.8% in test [2]; 0.9% in test [3]; -1.7% in test [4]; -1.8% in test [5]; -6.95% in test [6].

Take `CCCCCC(=O)OCCOCCCC`: the growth inhibition is 2.05% in test [1]; 4% in test [2]; -4.6% in test [3]; -35.4% in test [4]; 6.85% in test [5]; 5.85% in test [6].

With `c1ccc2c3c(ccc2c1)CCC3`, the growth inhibition in test [1] was -20.9%; in test [2], -42.9%; in test [3] it was -35%; in test [4], 10%; in test [5] it was -25.4%; in test [6], -12.4%.

Consider `O=C1NC2(CCCCC2)N=C2C(Cl)CCCC12Cl` (stereo not given), for which the growth inhibition is -22.1% in test [1]; -24.5% in test [2]; -0.7% in test [3]; 21% in test [4]; -1.85% in test [5]; -8.8% in test [6].

Consider `COc1cc(O)c2c(c1)C(=O)c1cc3c(c(O)c1C2=O)C(O)C(OC)C(C)(O)C3O` (stereo not given), for which the growth inhibition in test [1] was 72.5% (active); in test [2], 54.3%; in test [3], 72% (active); in test [4] it was 42.6%; in test [5] it was 64.8%; in test [6], 68.2%.

`NNC(=O)C(=O)N/N=C1\CCC(=O)CC1C(=O)CCC(=O)Nc1ccc(Cl)cc1` (stereo not given): the growth inhibition in test [1] was 10.3%; in test [2] it was 1.05%; in test [3], -16.6%; in test [4], -9.35%; in test [5], -0.8%; in test [6] it was -17.5%.

In the case of `CN/N=C(\C(=O)Nc1ccc(C)c(C)c1)C(C(=O)OC)c1nc2ccc([N+](=O)[O-])cc2[nH]c1=O` (stereo not given), the growth inhibition in test [1] was -42.9%; in test [2], 2.7%; in test [3], -19.1%; in test [4] it was 19.3%; in test [5], -1.25%; in test [6] it was -18.2%.

As to `C/C=C1\OC(n2cnc3c(N)ncnc32)C(O)C1O` (stereo not given), the growth inhibition is -0.3% in test [1]; -11.8% in test [2]; -14.9% in test [3]; 2.5% in test [4]; -16.2% in test [5]; -1.8% in test [6].

Take `CCOC(=O)OC1CC2CC(OC(=O)OCC)c3cccc(Br)c3C2c2ccccc21` (stereo not given): the growth inhibition was 25.1% in test [1]; 12.9% in test [2]; 18.8% in test [3]; 0.05% in test [4]; -5.3% in test [5]; 33.7% in test [6].
